# Results reported in PubChem BioAssay AID1259423 (Fisher Drug Discovery Resource Center, 2018).
# In all, about 270,000 compounds went through this assay and about 410 (0.15%) were called active. Cut-off read from the data, not from the text of the source: active = activation above about 40%; inactive = the rest, inconclusive results apart. Only a selection was taken, and actives are over-represented in it overall.
# Test system: Aedes aegypti neuropeptide Y-like receptor 7 (NPYLR7)
# Assay: agonists of mosquito NPYLR7 receptor, primary screen, cell-based, Aedes aegypti, calcium fluorescence, mosquito biting behavior (AID 1259423);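 note: 0% = vehicle and 100% = reference agonist at the receptor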
# Conditions: HEK293T NPYLR7/Galpha15, GCaMP6s calcium fluorescence, at 10 µM, stronger effect = higher value
# [1] = measured here: Max-Min RFU normalised activation
Compound,activation,activation [1] [%]
CCCCN(C)C(=O)c1nn(Cc2ccc(S(=O)(=O)N(C)c3ccccc3)cc2)c2ccccc12,11.3% (inactive),10
CNC(C)c1nc2ccccc2c(=O)n1-c1ccc(Br)cc1 (stereo not drawn),0.997% (inactive),9.08
CC(C)CN(Cc1cc(NC(=O)c2cccc(F)c2)ccc1N(C)C1CCN(C)CC1)C(=O)c1ccccc1Cl,1.98% (inactive),1.76
N#[N+]c1c[nH]c2ccccc2c1=O,-8.5% (inactive),-5.61
